Bioassay records deposited in PubChem BioAssay by National Center for Advancing Translational Sciences (NCATS).
Rows were chosen to be rich in hits. Some 2.8% of all compounds tested hit in one or more screens of this group.
Six1-Eya2 inh: qHTS Assay for Inhibitors of the Six1/Eya2 Interaction; Homeobox protein SIX1 (Homo sapiens) + Protein phosphatase EYA2 (Homo sapiens), …; AlphaScreen GST-Six1/His-Eya2 binding, biochemical; hits give low values; activity change, % (no concentration beside the values); actives 0.56% (n = 360,000); AID 651725, 2012; in the data active = activity change below about -65%; inconclusive = mostly about -30% to -63%
Target sequence (O00167 whole entry, looked up): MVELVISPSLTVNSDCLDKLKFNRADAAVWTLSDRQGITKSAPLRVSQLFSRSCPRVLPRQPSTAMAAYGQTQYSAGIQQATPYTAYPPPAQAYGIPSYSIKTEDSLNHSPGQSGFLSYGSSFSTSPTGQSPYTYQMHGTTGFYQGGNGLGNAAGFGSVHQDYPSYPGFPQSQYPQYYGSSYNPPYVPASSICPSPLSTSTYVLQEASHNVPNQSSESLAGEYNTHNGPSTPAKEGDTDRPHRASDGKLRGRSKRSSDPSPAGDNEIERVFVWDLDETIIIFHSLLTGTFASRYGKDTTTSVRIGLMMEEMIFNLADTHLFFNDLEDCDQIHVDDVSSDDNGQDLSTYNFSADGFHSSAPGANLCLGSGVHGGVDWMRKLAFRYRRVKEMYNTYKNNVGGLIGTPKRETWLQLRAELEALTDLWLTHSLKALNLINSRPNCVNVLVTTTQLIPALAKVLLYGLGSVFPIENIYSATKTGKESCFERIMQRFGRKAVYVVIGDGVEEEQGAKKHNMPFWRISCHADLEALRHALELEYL
Target sequence (Q15475 whole entry, looked up): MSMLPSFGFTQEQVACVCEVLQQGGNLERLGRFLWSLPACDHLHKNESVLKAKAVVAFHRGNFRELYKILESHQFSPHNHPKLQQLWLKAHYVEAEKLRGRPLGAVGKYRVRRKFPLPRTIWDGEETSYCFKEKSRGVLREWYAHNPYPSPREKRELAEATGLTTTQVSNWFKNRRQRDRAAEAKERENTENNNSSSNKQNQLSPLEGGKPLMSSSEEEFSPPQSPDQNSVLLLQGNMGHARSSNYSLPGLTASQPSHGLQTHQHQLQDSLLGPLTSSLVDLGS
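Compounds are tested against tagged Six1 and Eya2 proteins bridged by glutathione donor and nickel acceptor beads; after a one-hour incubation at 37 °C without light, AlphaScreen emission is recorded.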
HepG2 tox: qHTS for Inhibitors of TGF-b: Cytotox Counterscreen. actives 0.76% (n = 410,000). Potency, µM (doses to about 46.1 µM), hits mostly cytotoxic. HepG2 CAGA-GFP viability, ATP luminescence, 18 h
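CellTiter-Glo luminescence gave cytotoxicity after 18 hours at 37 degrees C. The cells were HepG2 CAGA-GFP in 1% FBS DMEM, stimulated with 500 pg/mL TGF-beta after compound addition. %Activity was normalised to no-cell wells (complete cell-killing) and DMSO (no toxicity), and curves were fitted and classified.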
TGFb SMAD3 inh: qHTS for Inhibitors of TGF-b; HepG2 CAGA-GFP TGF-b/SMAD3 reporter, GFP fluorescence, 18 h; TGF-beta stimulated, 500 pg/mL final; Potency, µM (top dose mostly 46.1 µM), hits mostly inhibitors; actives 1.2% (n = 410,000); AID 588855, 2011; note: nearly all actives have a fitted effect of over 65% in size
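Read-out: total well GFP (ex488/em500-530) summed from mean per-cell fluorescence. Cells: HEPG2 CAGA-GFP, 1% FBS DMEM, 18 h at 37 degrees C with 500 pg/mL final TGF-beta. Unstimulated wells served as the full-inhibition control; stimulated DMSO wells = 0%.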
S2 tox: Viability Counterscreen for Primary qHTS for Inhibitors of ATXN expression; S2 cells (HEK-293 line with an ATXN2-luciferase reporter) viability, CellTiter-Fluor protease fluorescence, 24 h; AID 651635, 2014; actives 0.49% (n = 400,000); Potency, µM (highest dose often 56.7 µM), actives largely listed as cytotoxic; note: nearly all actives have a fitted effect of over 40% in size
CtBP-E1A blk: qHTS Assay for Inhibitors of the CtBP/E1A Interaction; CtBP / adenovirus E1A interaction (AlphaScreen); AlphaScreen GST-E1A/His-CtBP binding, 1536-well; hits give low values; activity change, % (test concentration not listed); actives 0.49% (n = 340,000); AID 651724, 2012; in the data active = activity change below about -65%; inconclusive = mostly about -30% to -63%
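GST-E1A and His-tagged CtBP (125 nM each as 5X stock) were preincubated with pin-transferred compound for 2 h at 37 °C in the dark, then glutathione donor and nickel acceptor beads were added for 1 h before AlphaScreen reading.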
ATXN2 expr inh: Primary qHTS for Inhibitors of ATXN expression; HEK-293 ATXN2-luciferase reporter, luminescence, 24 h; Potency, µM (series often up to 57 µM), usual class: inhibitors; actives 0.72% (n = 360,000); AID 1745845, 2022; note: nearly all actives have a fitted effect of over 55% in size
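ATXN2-luciferase reporter cells (luciferase flanked by upstream and downstream ATXN2 gene portions) were treated 24 h at 37 °C with compounds at up to 57 uM. SteadyGlo luminescence gave expression; GF-AFC fluorescence gave viability.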
Large screens that a line does not name were inactive. Unless noted, calls come from the whole dose curve; as a rule, active = well fitted curve in the direction sought with a large enough effect; inconclusive = small, poorly fitted or top-dose-only effect, or another doubt; inactive = no such curve, though single readings can be large; an effect the other way counts as inactive or inconclusive.

COc1cc(=O)n2c(c1C(=O)N(C)C(C)c1ccco1)CCN(C(=O)c1ccc(C(C)=O)cc1)CC2 (configuration not stated)	none (no result: Six1-Eya2 inh, HepG2 tox, TGFb SMAD3 inh, CtBP-E1A blk, ATXN2 expr inh)
O=C(NNC(=S)Nc1ccc(Cl)c(Cl)c1)c1ccccn1	Six1-Eya2 inh -89.9 (no result: CtBP-E1A blk, ATXN2 expr inh)
CCOc1ccc(NC(=O)c2cn(-c3ccc(OCC)cc3)c(=O)c3cc(OC)c(OC)cc23)cc1	none
CCCCN(C)c1nc(-c2ccco2)c2c(c1C#N)CC(C)(C)OC2	TGFb SMAD3 inh inconclusive, ATXN2 expr inh 22µM
COc1cccc(CNC(=O)c2c(OC)cc(=O)n3c2CCN(C(=O)C2=C(C)OCCO2)CC3)c1	none (no result: Six1-Eya2 inh, HepG2 tox, TGFb SMAD3 inh, CtBP-E1A blk, ATXN2 expr inh)
CN(C(=O)CSc1nnc(-c2ccccc2F)o1)C1CCCCC1	none (no result: Six1-Eya2 inh, CtBP-E1A blk)
Cc1cc(=O)[nH]c(N=N/C(=N/Nc2ccc(O)cc2)c2ccccc2)n1	S2 tox inconclusive, ATXN2 expr inh inconclusive
CCNC(=O)C1(C)CCN(Cc2cccc(C(F)(F)F)c2)C1 (configuration not stated)	none
C/C(=N\NC(=O)CCCNc1ccc(C)cc1)c1ccccn1	Six1-Eya2 inh inconclusive, CtBP-E1A blk inconclusive, ATXN2 expr inh 28µM
Cc1cc(C)c2c(=O)n3c(nc2c1)C(Cc1ccc(O)cc1)NC(=O)c1cccnc1-3 (configuration not stated)	TGFb SMAD3 inh inconclusive, S2 tox inconclusive
CC(=O)Nc1ccc(C(=O)OCc2ccc(Cl)cc2)cc1	TGFb SMAD3 inh inconclusive
Cc1cc(C)n(CCC(=O)N/N=C/c2c(O)ccc3ccccc23)n1	Six1-Eya2 inh -88.8, TGFb SMAD3 inh inconclusive, S2 tox 10µM (no result: CtBP-E1A blk, ATXN2 expr inh)
O=C(Cn1cnc([N+](=O)[O-])n1)N/N=C/c1cc(Cl)ccc1O	Six1-Eya2 inh -92, CtBP-E1A blk -94, ATXN2 expr inh inconclusive
O=C(Cn1cnc([N+](=O)[O-])n1)N/N=C/c1ccccc1O	Six1-Eya2 inh -92, CtBP-E1A blk -95
O=C(/C=C/c1ccccc1)CC(O)(c1ccccc1)C(F)(F)F (configuration not stated)	TGFb SMAD3 inh 11.2µM, S2 tox inconclusive, ATXN2 expr inh inconclusive
Cc1n[nH]c(=S)n(/N=C/c2cccs2)c1=O	Six1-Eya2 inh inconclusive, CtBP-E1A blk -72.0
OC1CC2CCC(C1)N2CCCN1c2ccccc2Sc2ccc(Cl)cc21 (configuration not stated)	HepG2 tox 22µM, TGFb SMAD3 inh inconclusive, S2 tox 16µM, ATXN2 expr inh 11µM
Cc1cn(C2CC3OCC(NC(=O)C4CCCN4C(=O)OC(C)(C)C)C3O2)c(=O)[nH]c1=O (configuration not stated)	none (no result: Six1-Eya2 inh, S2 tox, CtBP-E1A blk, ATXN2 expr inh)
CN(CCOc1ccccc1)C(=O)c1ccc2c(c1)OCO2	none
Cc1ccc(S[C@@H](CCN2CC[C@H](O)CCC2=O)c2ccccc2)cc1	TGFb SMAD3 inh inconclusive (no result: CtBP-E1A blk)
O=C(NCCOc1ccccc1)c1ccc2c(c1)OCO2	ATXN2 expr inh 4.5µM
Oc1c(C(Nc2ccccn2)c2ccccc2)ccc2cccnc12 (configuration not stated)	none (no result: Six1-Eya2 inh, S2 tox, CtBP-E1A blk, ATXN2 expr inh)
CC1(C(=O)NS(=O)(=O)c2ccc(Cl)s2)CCN1C(=O)Cc1ccc(Cl)cc1Cl (configuration not stated)	none
N/C(=N\S(=O)(=O)c1cc(C(F)(F)F)cc(C(F)(F)F)c1)c1ccncc1	none
O=C(CCN1CCc2ccccc2C1)c1ccc2c(c1)OCCO2	HepG2 tox 7.1µM, TGFb SMAD3 inh inconclusive
Cc1cc(NC(=O)COCc2cc(-c3ccc(F)cc3)on2)ccc1Br	none (no result: Six1-Eya2 inh, S2 tox, CtBP-E1A blk, ATXN2 expr inh)
O=C(NCCc1ccccc1)c1ccc2c(c1)OCCO2	ATXN2 expr inh 2.5µM
O=C(N/N=C/c1c(O)ccc2ccccc12)C(=O)N1CCCC1	Six1-Eya2 inh -86.9, CtBP-E1A blk inconclusive (no result: ATXN2 expr inh)
O=C(NCC1CCN(Cc2ccc(F)cc2)CC1)c1cc2ccc3cccnc3c2[nH]1	HepG2 tox 18µM, TGFb SMAD3 inh 16µM (no result: Six1-Eya2 inh, S2 tox, CtBP-E1A blk, ATXN2 expr inh)
O=C(NCCN1CCOCC1)c1cnn(-c2ncc3c(n2)-c2ccccc2CC3)c1C1CC1	none (no result: Six1-Eya2 inh, HepG2 tox, TGFb SMAD3 inh, CtBP-E1A blk, ATXN2 expr inh)
